Test [1] addresses Aldehyde dehydrogenase, mitochondrial (Homo sapiens) (UniProt P05091). The test can be described thus: qHTS for Inhibitors of the Aldehyde Dehydrogenase Family (ALDH2) Primary screen (AID 2061308). Further: nearly all actives have a fitted effect of over 55% in size.
Test [2] deals with Retinaldehyde dehydrogenase 3 (Homo sapiens) (UniProt P47895). As to the kind of experiment: qHTS for Inhibitors of the Aldehyde Dehydrogenase Family (ALDH1A3) Primary screen (AID 2061315). In general terms: Quantitative high-throughput screening tests each substance at several concentrations.

Records with an inconclusive call do not appear. Entries that show only a call come without a potency. Calls of active or inactive are those of the source. The call rests on the fitted dose curve; in most records, active means well fitted curve in the direction sought with a large enough effect; inconclusive means small, poorly fitted or top-dose-only effect, or another doubt; inactive means no such curve, though single readings can be large; an effect the other way counts as inactive or inconclusive.

For the molecule `C=C1C(=O)O[C@@H]2C[C@H](C)[C@@H]3CC(=O)C(C)=C3C[C@H]12`, the Potency entry in test [1] and in test [2] was “inactive” in each case.
For the molecule `CCCc1cc(=O)c2ccccc2n1C`, the Potency result in test [1] and in test [2] was “inactive” throughout.
As to `CCN1CCCC1Cn1c(-c2ccccc2)nc2c(NC3CCCCC3)nc(C)nc21` (stereo not given), the Potency entry in test [1] and in test [2] was “inactive” in each case.
`O=[S+]([O-])(c1ccc2c(c1)OCCO2)N1CCN([S+](=O)([O-])c2c(Cl)cc(Cl)cc2Br)CC1`: the Potency entry in test [1] and in test [2] was “inactive” in each case.
For the molecule `CCOC(=O)Nc1sc2c(c1C(N)=O)CCCC2`, the Potency entry in test [1] and in test [2] was “inactive” each time.
Regarding `O=C1CCCC2=C1C1(CCCC1)N=C(Nc1nc3cc(Br)ccc3o1)N2`, the Potency result in test [1] and in test [2] was “inactive” each time.
For `C#CCOc1cccc(-c2nnc3n2N=C(c2ccc(OC)c(OCC(C)=O)c2)CS3)c1`, the Potency entry in test [1] and in test [2] was “inactive” each time.
In the case of `Cc1ccc2nc3sc(C(=O)N4CCC(C(N)=O)CC4)cc3cc2c1`, the Potency result in test [1] and in test [2] was “inactive” in each case.
In the case of `Fc1cnc(-c2ccccc2C(F)F)nc1NCc1ccc(-c2cccnc2)cc1`, the Potency entry in test [1] and in test [2] was “inactive” throughout.
Consider `Cc1ccc(NS(=O)(=O)c2cc3c(cc2Cl)CCC(=O)N3)cc1Cl`, for which the Potency result in test [1] and in test [2] was “inactive” in each case.
`COc1cccc(-c2ccc3ncnc(NCc4cc(C)cs4)c3c2)c1`: the Potency result in test [1] and in test [2] was “inactive” in each case.
For the molecule `CN(C)c1ccc(CNc2nc(-c3ccccc3C(F)(F)F)nc3ccccc23)cc1`, the Potency entry in test [1] and in test [2] was “inactive” each time.
As for `CCN1CCN(C(=O)CCN(CC(C)C)c2nc(-c3cccs3)nc3ccccc23)CC1`, the Potency result in test [1] and in test [2] was “inactive” each time.
`Fc1cnc(-c2ccccc2C(F)F)nc1NCc1ccc(-c2ccn[nH]2)cc1`: the Potency result in test [1] and in test [2] was “inactive” in each case.
Take `CCCn1c(C)nc2c(Nc3ccccc3)nc(C)nc21`: the Potency result in test [1] and in test [2] was “inactive” each time.
In the case of `O=S(=O)(Nc1ccccc1)c1ccc(O)c2ncccc12`, the Potency result in test [1] and in test [2] was “inactive” in each case.
For the molecule `Cc1nc(CNc2ncnc3ccc(-c4ccoc4)cc23)cs1`, the Potency result in test [1] and in test [2] was “inactive” in each case.
Regarding `Cc1cc(C)nc(NC(=S)N2CCN(c3ncc(C(F)(F)F)cc3Cl)CC2)c1`, the Potency entry in test [1] and in test [2] was “inactive” in each case.
Turning to `CN(Cc1ccco1)c1ncnc2ccc(-c3ccc4c(ccn4C)c3)cc12`, the Potency result in test [1] and in test [2] was “inactive” throughout.
As to `Cn1nnnc1Sc1ncnc2scc(-c3ccc(C#N)cc3)c12`, the Potency result in test [1] and in test [2] was “inactive” throughout.
On to `CCCn1c(C)nc2c(N(CCN(C)C)Cc3ccccc3)nc(C)nc21`, for which the Potency result in test [1] and in test [2] was “inactive” throughout.
Regarding `Cc1cc(C)nc(NC(=S)N2CCN(c3ncccc3C(F)(F)F)CC2)c1`, the Potency result in test [1] and in test [2] was “inactive” each time.
On to `O=[N+]([O-])c1ccccc1S(=O)(=O)N1CCN(S(=O)(=O)c2ccc3c(c2)OCCO3)CC1`, for which the Potency result in test [1] and in test [2] was “inactive” each time.
As for `O=C(OCC#CCSc1nnc(-c2ccccc2)o1)c1ccc(F)cc1`, the Potency entry in test [1] and in test [2] was “inactive” in each case.
As for `COc1ccc(C[C@H](C(=O)O)N2C(=O)c3ccc(C(=O)O)cc3C2=O)cc1`, the Potency entry in test [1] and in test [2] was “inactive” in each case.
`Cc1cc2c(s1)c1cnn(Cc3ccccc3Cl)c(=O)c1n2C`: the Potency entry in test [1] and in test [2] was “inactive” throughout.
With `Cc1ccc(S(=O)(=O)Nc2cnccc2C(=O)Nc2nc(-c3cccc(C)c3)cs2)cc1`, the Potency result in test [1] and in test [2] was “inactive” in each case.
Turning to `O=C(NCc1ccccc1)n1cc(P(=S)(c2ccccc2)c2ccccc2)c2ccccc21`, the Potency entry in test [1] and in test [2] was “inactive” throughout.
`CCCCc1nnc(-c2cnn(C)c2N)n1CCCn1ccnc1`: the Potency entry in test [1] and in test [2] was “inactive” each time.
As to `COc1cccc(CNc2ccc(S(=O)(=O)Nc3ccc(-c4ccccc4)cc3)cc2)c1O`, the Potency entry in test [1] and in test [2] was “inactive” each time.
Take `CONC(=O)C[C@@H](C#N)NC(=O)[C@@H]1CCCN1C(=O)[C@@H](NC(=O)c1ccc(N)c(Cl)c1)C(C)(C)C`: the Potency result in test [1] and in test [2] was “inactive” each time.
In the case of `COc1ccc(C2=Nn3c(nnc3-c3ccccc3F)SC2)cc1OC`, the Potency result in test [1] and in test [2] was “inactive” in each case.
Turning to `CCOc1ccc(CCNC(=O)C2=C(C)OCCO2)cc1OCC`, the Potency result in test [1] and in test [2] was “inactive” each time.
In the case of `COc1cc(O)c(C(CC(=O)N2CC(C)NC(C)C2)c2ccc3c(c2)OCO3)c(OC)c1` (stereo not given), the Potency result in test [1] and in test [2] was “inactive” throughout.
On to `O=C(Nc1ccc(F)c(F)c1)Nc1nnc(-c2ccncc2)s1`, for which the Potency result in test [1] and in test [2] was “inactive” in each case.
`COc1ccc(S(=O)(=O)Nc2c(C)cc(C)cc2C)cc1`: the Potency entry in test [1] and in test [2] was “inactive” in each case.
For the molecule `O=C(Nc1ccc(Cl)c(S(=O)(=O)N2CCOCC2)c1)c1ccc(S(=O)(=O)N2CCOCC2)cc1`, the Potency result in test [1] and in test [2] was “inactive” each time.
For the molecule `Nc1nc2c(ncn2C2OC3COP(=O)(O)OC3C2O)c(=O)[nH]1` (stereo not given), the Potency entry in test [1] and in test [2] was “inactive” each time.
As to `CS(=O)(=O)c1ccc(C(=O)OC(C(=O)NC2C3CC4CC(C3)CC2C4)c2ccccc2)cc1[N+](=O)[O-]` (stereo not given), the Potency result in test [1] and in test [2] was “inactive” in each case.
Turning to `C=CCc1cccc(CNc2ccc(S(=O)(=O)Nc3nccs3)cc2)c1O`, the Potency entry in test [1] and in test [2] was “inactive” in each case.
